KLK7 zymogen act: proKLK7 zymogen activators, primary screen, biochemical, fluorescence intensity | Kallikrein-7 (Homo sapiens), P49862 | purified proKLK7, EDANS-DABCYL substrate fluorescence; 100% is mature enzyme control, 0% vehicle | activation, % at 7 µM | hit rate 0.9% among 370,000 | AID 652039, 2013;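 active means activation above the mean of all tested compounds plus 3 SD, computed per campaign excluding outliers beyond control limits, cut at about 13% in these data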
ADAM17 inh: ADAM17 inhibitors, primary screen, biochemical, QFRET | recombinant ADAM17, EDANS/DABCYL FRET peptide cleavage | inhibition, % at 6.95 µM | hit rate 0.83% among 370,000;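 active means inhibition above the mean of compounds lying between control limits plus 3 SD, set per campaign, cut at about 8.5% in these data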
Target sequence (P78536 215-824 limits assumed): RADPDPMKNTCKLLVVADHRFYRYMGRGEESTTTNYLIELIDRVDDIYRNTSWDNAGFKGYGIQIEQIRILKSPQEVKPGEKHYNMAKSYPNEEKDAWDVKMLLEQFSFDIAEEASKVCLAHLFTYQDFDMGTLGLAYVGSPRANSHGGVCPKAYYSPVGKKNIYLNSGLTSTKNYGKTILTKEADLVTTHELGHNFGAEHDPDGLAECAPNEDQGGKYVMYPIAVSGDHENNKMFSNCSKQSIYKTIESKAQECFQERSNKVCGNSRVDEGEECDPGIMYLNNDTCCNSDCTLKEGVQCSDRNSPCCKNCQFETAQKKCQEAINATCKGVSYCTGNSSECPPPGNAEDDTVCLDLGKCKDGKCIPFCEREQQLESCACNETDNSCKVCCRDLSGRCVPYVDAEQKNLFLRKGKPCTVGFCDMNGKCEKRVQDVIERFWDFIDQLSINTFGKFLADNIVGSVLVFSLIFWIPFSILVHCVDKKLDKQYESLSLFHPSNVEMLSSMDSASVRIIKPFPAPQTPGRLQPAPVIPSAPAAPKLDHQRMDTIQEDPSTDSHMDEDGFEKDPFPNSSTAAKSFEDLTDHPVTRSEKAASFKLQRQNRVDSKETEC
GRIN3A LBD mod: binders of NR3A ligand-binding domain, primary screen, biophysical, differential scanning fluorimetry, uHTS; Glutamate receptor ionotropic, NMDA 3A (GRIN3A) ligand-binding domain; NR3A LBD differential scanning fluorimetry, Tm shift; 0% = protein alone, 100% = glycine-bound protein; Tm shift relative to glycine control, % at 25 µM; hit rate 2.5% among 340,000; AID 1259313, 2017;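 active means melting temperature shift of at least 10% of the positive control shift, at one fixed dose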
FAS-TE inh: FAS thioesterase domain inhibitors, primary screen, biochemical, fluorescence intensity, uHTS; Fatty acid synthase (Homo sapiens), P49327; recombinant FAS-TE, OMFH fluorogenic substrate, fluorescence endpoint; inhibition, % at 15 µM; hit rate 0.67% among 360,000;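 active means compounds whose normalised, plate-corrected inhibition of enzyme fluorescence in the single-dose primary screen is 50% or more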
ADAM10 inh: human ADAM10 inhibitors, primary screen, biochemical, QFRET, HTS. AID 720582, 2013. inhibition, % at 7 µM. Disintegrin and metalloproteinase domain-containing protein 10 (Homo sapiens), O14672. recombinant ADAM10, EDANS/DABCYL FRET peptide cleavage, 3 h. hit rate 0.62% among 370,000;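 active means inhibition above a per-campaign cutoff equal to the mean of compounds falling between control-based bounds plus 3 SD, cut at about 20% in these data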
Large screens that a line does not name were inactive. Hits are enriched below; roughly 4.6% of the tested compounds scored in any of these assays.

CCCC(=O)Nc1nc2ccc(NC(=O)c3ccc(Br)o3)cc2s1	GRIN3A LBD mod 18
O=C(N/N=C/c1[nH]c2ccccc2c1Cl)c1cccc(Br)c1	GRIN3A LBD mod 12
CC(C)CSc1ncccc1-c1nc2ccccc2[nH]1	none (no result: GRIN3A LBD mod, FAS-TE inh)
Cc1cc(C)cc(C(=O)OCCCN(C)C2CN(Cc3cn(Cc4ccc([N+](=O)[O-])cc4)nn3)S(=O)(=O)C2)c1 (stereo unspecified)	none (no result: GRIN3A LBD mod, FAS-TE inh)
CCOC(=O)C1=CN(Cc2cccc(-c3ccc(F)cc3)c2)S(=O)(=O)N(C)C1C (stereo unspecified)	GRIN3A LBD mod 13
O=C(N[C@H](Cc1ccccc1)C(=O)NCC1CCCO1)[C@H]1O[C@@H](n2ccc(=O)[nH]c2=O)[C@H](O)[C@@H]1O (stereo partly specified)	none (no result: GRIN3A LBD mod, FAS-TE inh)
Cc1nc2c([nH]c3ccc(Br)cc32)s1	GRIN3A LBD mod 15
Cc1ccc(NC(=O)c2cc3ccccc3oc2=N)cc1	none
O=C(NC(=S)Nc1cccc2c(O)cccc12)c1ccccc1[N+](=O)[O-]	GRIN3A LBD mod 34
Cc1ccc(Cn2cc(CN(C(C)(C)C)S(=O)(=O)c3ccccc3Br)nn2)cc1	none (no result: GRIN3A LBD mod, FAS-TE inh)
CCN1C(=O)C(CC(=O)Nc2ccc(OC)cc2)N(Cc2ccc3c(c2)OCO3)C1=S (stereo unspecified)	GRIN3A LBD mod 22
O=C(Nc1ccccc1)Nc1cc([N+](=O)[O-])ccc1F	GRIN3A LBD mod 20
CCC(=O)N1CC2(CC(c3cccc(NC(=O)CC(c4ccccc4)c4ccccc4)c3)=NO2)C[C@H]1C(N)=O (stereo partly specified)	none
Cc1ccc(C(=O)N/N=C/c2ccc(-c3cccc(Cl)c3)o2)cn1	none
Cc1ccc(Nc2nc3ccccc3o2)cc1F	GRIN3A LBD mod 12
COc1ccc2c(c1)NC(=O)[C@@]2(CCN1C(=O)c2ccccc2C1=O)c1[nH]c2ccccc2c1CCN1C(=O)c2ccccc2C1=O	none (no result: KLK7 zymogen act, GRIN3A LBD mod, FAS-TE inh)
CCN1CCN(CCCNC(=O)c2ccc3c(c2)N(Cc2ccc(C)cc2)CCS3)CC1	none (no result: KLK7 zymogen act, ADAM17 inh, ADAM10 inh)
Cc1ccccc1NS(=O)(=O)c1ccc(NC(=O)CSCc2ccc(Br)cc2)cc1	ADAM17 inh 15, GRIN3A LBD mod 22, ADAM10 inh 32
O=C(N/N=C/c1c[nH]c2ccccc12)c1ccncc1	none
Cc1c([N+](=O)[O-])cc(C(=O)Nc2ccc(NC(=O)c3ccco3)cc2)cc1[N+](=O)[O-]	GRIN3A LBD mod 24.5
N#Cc1cccc(NC(=O)c2ccc(S(=O)(=O)N3CCOCC3)cc2)c1	GRIN3A LBD mod 16
CCOc1ccccc1NC(=O)c1ccc2[nH]c(C)c(C)c2c1	none
Cc1ccc(S(=O)(=O)N(C)CC(=O)OCC(=O)N2CCCC2=O)cc1	none
Clc1ccc(-n2ncc3c(NCc4ccc5c(c4)OCO5)ncnc32)cc1	GRIN3A LBD mod 12
CCOC(=O)[C@@]12CCC3=C1N(CCC3)C(=O)[C@H](CC(=O)NCc1cccc3ccccc13)C2	none (no result: GRIN3A LBD mod, FAS-TE inh)
CCOC(=O)N1CCN(c2ccc(F)cc2[N+](=O)[O-])CC1	GRIN3A LBD mod 23
COc1cc(NC(=O)c2cc3cccc(OC)c3o2)cc(C(=O)Nc2cccc(C(F)(F)F)c2)c1	GRIN3A LBD mod 12
O=C(CC(=O)c1ccccc1)Nc1cccc([N+](=O)[O-])c1	none (no result: GRIN3A LBD mod)
Cc1ccc2oc(-c3cccc(NC(=O)/C=C/c4cccc([N+](=O)[O-])c4)c3C)nc2c1	GRIN3A LBD mod 17
O=C(O)CS(=O)(=O)c1ccc(Oc2ccc(S(=O)(=O)CC(=O)O)cc2)cc1	GRIN3A LBD mod 11.1 (no result: FAS-TE inh)
CCn1c2ccccc2c2cc(NC(=O)c3cccc([N+](=O)[O-])c3)ccc21	GRIN3A LBD mod 17
CC(=O)Nc1ccc(NC(=O)Nc2ccc(C)cc2C)cc1	none
Cc1ccc(-n2c(SCC(=O)Nc3ccc(Oc4ccccc4)cc3)nnc2-c2ccco2)cc1	none (no result: GRIN3A LBD mod, FAS-TE inh)
N#Cc1cccc(N=c2ssnc2Cl)c1	GRIN3A LBD mod 27 (no result: FAS-TE inh)
Cc1ccc2[nH]c(=O)c(CN(CC3CCCO3)C(=S)NCc3ccco3)cc2c1 (stereo unspecified)	GRIN3A LBD mod 13
CCN1CCN(c2ccc(S(=O)(=O)N3CCOCC3)cc2NC(=O)C2CCC(C(C)(C)C)CC2)CC1 (stereo unspecified)	GRIN3A LBD mod 18.8
Clc1ccc(/C=C\c2nccc3c2[nH]c2ccccc23)cc1	GRIN3A LBD mod 20
Oc1ccc(Nc2nc3ccccc3nc2Nc2ccc(O)cc2)cc1	GRIN3A LBD mod 16.7 (no result: KLK7 zymogen act, ADAM17 inh, ADAM10 inh)
COc1ccc(Nc2nc(-c3ccccc3)c(C(=O)Nc3cccnc3)s2)cc1	GRIN3A LBD mod 19
O=C(CSc1nnc(-c2cccnc2)n1C1CCCCC1)N1CCCC1	none (no result: GRIN3A LBD mod, FAS-TE inh)
O=C(NC(=S)NC1CCCCC1)c1ccccc1[N+](=O)[O-]	GRIN3A LBD mod 18
O=S1(=O)CCSC[C@@H](CN2CCCC2)N1	none (no result: GRIN3A LBD mod, FAS-TE inh)
Cc1ccc(Cl)cc1N1CCN(CC(=O)NC2CCCc3ccccc32)CC1 (stereo unspecified)	GRIN3A LBD mod 10
Cc1ccc(CN2CCCCC(NC(=O)c3cccc([N+](=O)[O-])c3)C2=O)cc1 (stereo unspecified)	none (no result: GRIN3A LBD mod, FAS-TE inh)
Cc1ccc(NC(=O)CN2C(=O)CCS(=O)(=O)c3ccccc32)cc1Cl	GRIN3A LBD mod 15
O=C(CSCc1c(F)cccc1Cl)NCc1cccnc1	GRIN3A LBD mod 12
O=C(NC(=S)Nc1nc(-c2ccccc2)cs1)c1cncc(Br)c1	GRIN3A LBD mod 31
O=c1c2c(ncn2C2CCCC2)n(Cc2ccccc2)c(=O)n1CCOc1ccc(Br)cc1	none
CCC(C)[C@@H](C(=O)OC)N(Cc1cn(Cc2ccccc2)nn1)S(=O)(=O)c1ccccc1Br (stereo partly specified)	none (no result: GRIN3A LBD mod, FAS-TE inh)
Oc1ccc(C[C@H]2CNC(=S)N2CC2CCCN2C[C@H](Cc2ccc(O)cc2)N2C[C@H](Cc3ccccc3)N(CCc3ccccc3)C2=S)cc1 (stereo partly specified)	GRIN3A LBD mod 12
O=C(NCCc1c[nH]c2ccccc12)OCc1cn(-c2cccc(Cl)c2)nn1	none (no result: GRIN3A LBD mod, FAS-TE inh)
CSc1nc2ccc(NC(=O)c3nn(C(C)C)c(=O)c4ccccc34)cc2s1	none
CC(C)(C)OC(=O)N1CCC(NC(=O)c2[nH]cnc2C(=O)Nc2ccc(Cl)cc2)CC1	GRIN3A LBD mod 27
O=C(NNc1c2ccccc2nc2ccccc12)c1ccc(O)cc1O	none
COc1ccc(-c2cc(C(=O)OCC(=O)NC(C)(C)C)c3ccccc3n2)cc1	none (no result: KLK7 zymogen act, ADAM17 inh, GRIN3A LBD mod, ADAM10 inh)
COc1ccc(NC(=O)C(c2ccc(C)cc2)N(C)C(=O)CC2NC(=O)NC2=O)cc1 (stereo unspecified)	GRIN3A LBD mod 12
CC(C)(C)c1ccc(/C=C2\Oc3cc(O)ccc3C2=O)cc1	GRIN3A LBD mod 16.8
C(=N\Nc1nc2ccccc2[nH]1)/c1ccccc1	none
CCCCCCCCNS(=O)(=O)CC1NCc2ccc(C)cc21 (stereo unspecified)	none (no result: GRIN3A LBD mod, FAS-TE inh)
O=C(N/N=C\c1ccc(-c2ccc([N+](=O)[O-])cc2)o1)C1COc2ccccc2O1 (stereo unspecified)	GRIN3A LBD mod 25
Cc1ccc(-c2nc(NC(=O)c3ccc(S(=O)(=O)N(CCC#N)CCC#N)cc3)sc2-c2ccccc2)cc1	GRIN3A LBD mod 10
COc1ccc(N=Nc2cnc(C)nc2-c2ccccc2)cc1	none
O=C(Nc1ccc(Oc2ccccc2)cc1)C1CCCN1S(=O)(=O)c1cccc2cccnc12 (stereo unspecified)	none (no result: GRIN3A LBD mod, FAS-TE inh)
COc1ccc(-c2nc(SCC(=O)Nc3cccc(S(N)(=O)=O)c3)n[nH]2)cc1	GRIN3A LBD mod 11
O=C(N/N=C/c1cn(-c2ccccc2)nc1-c1cccs1)c1ccc(Cl)cc1	GRIN3A LBD mod 27
Cc1nn(CCC#N)c(NC(=O)c2ccc(Cl)cc2Cl)c1P(=O)(Nc1ccc([N+](=O)[O-])cc1)N1CCOCC1 (stereo unspecified)	FAS-TE inh 52

Bioassay records deposited in PubChem by several laboratories.
